The results in this text go back to PubChem BioAssay.

Assay [1] can be described thus: small molecules captured by biotinylated probe aFSTL3 – biochemical, small-molecule microarray, fluorescence 635/667, stem cell growth factor project, primary screen (AID 1064).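 Note: measures binding of the biotinylated anti-FSTL3 antibody to printed compounds.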 The note with it: higher = more signal.
Assay [2] in a line: binders from COS7 lysate, DM2A8 probe, primary screen, torsin A project, cell lysate, small-molecule microarray, fluorescence 635/667 (AID 1065). To be noted: higher = more signal, COS7 lysate expressing mutant human TOR1A.
Assay [3] is described as follows: small molecules captured by biotinylated probe aFGF2 – biochemical, small-molecule microarray, fluorescence 635/667, stem cell growth factor project, primary screen (AID 1067).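 Note: measures binding of biotinylated aFGF2 protein to printed compounds on slides; z-score merges feature fluorescence and signal-to-noise across triplicate slides.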 The note with it: higher = more signal.
The nature of assay [4]: small molecules captured by biotinylated probe aFGF10 – biochemical, small-molecule microarray, fluorescence 635/667, stem cell growth factor project, primary screen (AID 1071).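 Note: score merges 667 nm spot intensity and signal to noise from triplicate slides.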 To be noted: higher = more signal.
The target in assay [5] is Neurogenic locus notch homolog protein 2 (Homo sapiens) (UniProt Q04721). Description: small molecules binding Notch2 protein – biochemical, small-molecule microarray, 635 nm fluorescence, stem cell growth factors, primary screen (AID 1073). To be noted: higher = more signal.
Assay [6] concerns the target Pro-neuregulin-1, membrane-bound isoform (Homo sapiens) (UniProt Q02297). Description: small molecules binding neuregulin-1 protein – biochemical, small-molecule microarray, fluorescence 635/667, psychiatric disease protein project, primary screen (AID 1075).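 Note: score combines 667 nm spot fluorescence with signal to noise.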 The note with it: NRG1 binding, 635 nm fluorescence, higher = more signal.
Assay [7] concerns Neuregulin-1 EGF-like domain. Description: small molecules binding NRG1 EGF domain – biochemical, small-molecule microarray, 635 nm fluorescence, primary screen (AID 1081).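 Note: binding of the protein to compounds printed on small-molecule microarray slides.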 To be noted: higher = more signal.
The nature of assay [8]: FRG1 expression reporter modulators in myotubes – cell-based, C2C12 myotubes, firefly/Renilla luciferase, luminescence, FRG1 inhibition for FSHD, primary screen (AID 1084). To be noted: FRG1 promoter luciferase, higher = more signal, called active from +8 up or from −8 down.
Assay [9] is described as follows: small molecules captured by biotinylated probe aFST – biochemical, small-molecule microarray, fluorescence 635/667, stem cell growth factor project, primary screen (AID 1086).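 Note: score merges 667 nm fluorescence with signal-to-noise of each printed compound spot.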 The note with it: higher = more signal.
Assay [10] can be described thus: binders of probe aHhip on microarray, primary screen, stem cell growth factor project, biochemical, small-molecule microarray, fluorescence 635/667 (AID 1087).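 Note: score merges spot fluorescence at 667nm with spot signal to noise ratio.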 The note with it: higher = more signal.
Assay [11] concerns PRMT1 (protein arginine N-methyltransferase 1). Put plainly: small molecules binding arginine methyltransferase PRMT1 – biochemical, small-molecule microarray, 635 nm fluorescence, primary screen (AID 1088).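 Note: binding of Prmt1 protein to compounds spotted on small-molecule microarray slides.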 The note with it: higher = more signal.
Assay [12] in a line: growth effects on S. cerevisiae YJM789 – YJM789 clinical isolate, OD600, 24 h, basal, primary screen (AID 1089).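 Note: growth of clinical yeast isolate S. cerevisiae YJM 789 seeded 1000 cells per well; test concentration not given here.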 To be noted: higher = more signal, called active from +8 up or from −8 down.
Assay [13] is described as follows: S. pombe growth modifiers, basal conditions – strain 972, OD600, 24 h, no modulator, primary screen (AID 1090).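 Note: basal condition with compound alone and no growth modifier present; test concentration not given here.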 To be noted: S. pombe 972 growth, higher = more signal, called active from +8 up or from −8 down.
A short description of assay [14]: budding yeast growth modifiers under rapamycin – strain BY4716, OD600, 96 h, primary screen (AID 1091). Note: test concentration not given here. The note with it: S. cerevisiae BY4716 + rapamycin, higher = more signal, called active from +8 up or from −8 down.
The target in assay [15] is Torsin-1A-interacting protein 2 (Homo sapiens) (UniProt Q8NFQ8). Put plainly: small molecules binding lysate-expressed LULL1 – cell lysate, human LULL1 lysate, 635/667 nm fluorescence, primary screen (AID 1092).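 Note: probe is lysate of COS7 cells overexpressing human LULL1; score merges per-feature 667 nm fluorescence with signal-to-noise.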 To be noted: small-molecule microarray, hLULL1 lysate binding, 635 nm fluorescence; higher = more signal.
Assay [16] can be described thus: optical density change of DRC41 E. coli – strain DRC41, OD650, 24 h, E. coli filamentation project, primary screen (AID 1093).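 Note: MC1000 strain lacking acrAB efflux and sulA so SOS filamentation is blocked; test concentration not given here.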 The note with it: E. coli DRC41 growth, higher = more signal, called active from +8 up or from −8 down.
A short description of assay [17]: probe aLefty2 binding to arrayed compounds – biochemical, biotinylated probe, 635/667 nm fluorescence, primary screen (AID 1094).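 Note: score merges spot fluorescence near 667 nm with spot signal-to-noise ratio.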 The note with it: small-molecule microarray, higher = more signal.
The subject of assay [18] is Noggin (protein binding on small-molecule microarray). Description: small molecules binding Noggin protein – biochemical, 635/667 nm fluorescence, primary screen (AID 1095).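 Note: score merges 667 nm feature fluorescence with signal to noise over triplicate slides.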 The note with it: 635 nm fluorescence, higher = more signal.
The target in assay [19] is Neurogenic locus notch homolog protein 3 (Homo sapiens) (UniProt Q9UM47). Put plainly: small molecules binding NOTCH3 protein – biochemical, 635/667 nm fluorescence, primary screen (AID 1096). To be noted: small-molecule microarray, 635 nm fluorescence, higher = more signal.
Assay [20] is described as follows: probe aEGFR binding to arrayed compounds – biochemical, biotinylated probe, 635/667 nm fluorescence, primary screen (AID 1097).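 Note: probe is a biotinylated anti-EGFR antibody binding compounds printed on slides; score combines fluorescence near 667 nm and signal to noise of each spot.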 To be noted: small-molecule microarray, higher = more signal.

Active and inactive are the calls of the source.

Sequence of Pro-neuregulin-1, membrane-bound isoform (Homo sapiens) (Q02297 whole entry, looked up, the tested form may be a part, canonical isoform): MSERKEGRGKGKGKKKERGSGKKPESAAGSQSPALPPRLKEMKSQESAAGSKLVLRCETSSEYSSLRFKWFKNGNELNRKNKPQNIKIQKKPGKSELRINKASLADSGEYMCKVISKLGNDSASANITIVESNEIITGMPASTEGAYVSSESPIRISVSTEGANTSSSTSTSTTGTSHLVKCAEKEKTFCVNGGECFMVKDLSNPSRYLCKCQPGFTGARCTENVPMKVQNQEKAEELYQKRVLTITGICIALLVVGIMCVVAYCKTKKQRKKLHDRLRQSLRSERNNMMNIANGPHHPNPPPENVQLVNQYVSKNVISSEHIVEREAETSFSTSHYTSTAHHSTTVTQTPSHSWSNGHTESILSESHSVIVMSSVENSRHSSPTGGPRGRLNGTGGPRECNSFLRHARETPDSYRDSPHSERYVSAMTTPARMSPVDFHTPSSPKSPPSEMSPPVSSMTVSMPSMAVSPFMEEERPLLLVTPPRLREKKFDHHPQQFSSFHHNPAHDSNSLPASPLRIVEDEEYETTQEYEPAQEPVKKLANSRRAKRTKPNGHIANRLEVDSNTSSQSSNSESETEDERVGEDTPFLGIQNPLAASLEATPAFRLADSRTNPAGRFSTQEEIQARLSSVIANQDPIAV
Sequence of Neurogenic locus notch homolog protein 3 (Homo sapiens) (Q9UM47 whole entry, looked up): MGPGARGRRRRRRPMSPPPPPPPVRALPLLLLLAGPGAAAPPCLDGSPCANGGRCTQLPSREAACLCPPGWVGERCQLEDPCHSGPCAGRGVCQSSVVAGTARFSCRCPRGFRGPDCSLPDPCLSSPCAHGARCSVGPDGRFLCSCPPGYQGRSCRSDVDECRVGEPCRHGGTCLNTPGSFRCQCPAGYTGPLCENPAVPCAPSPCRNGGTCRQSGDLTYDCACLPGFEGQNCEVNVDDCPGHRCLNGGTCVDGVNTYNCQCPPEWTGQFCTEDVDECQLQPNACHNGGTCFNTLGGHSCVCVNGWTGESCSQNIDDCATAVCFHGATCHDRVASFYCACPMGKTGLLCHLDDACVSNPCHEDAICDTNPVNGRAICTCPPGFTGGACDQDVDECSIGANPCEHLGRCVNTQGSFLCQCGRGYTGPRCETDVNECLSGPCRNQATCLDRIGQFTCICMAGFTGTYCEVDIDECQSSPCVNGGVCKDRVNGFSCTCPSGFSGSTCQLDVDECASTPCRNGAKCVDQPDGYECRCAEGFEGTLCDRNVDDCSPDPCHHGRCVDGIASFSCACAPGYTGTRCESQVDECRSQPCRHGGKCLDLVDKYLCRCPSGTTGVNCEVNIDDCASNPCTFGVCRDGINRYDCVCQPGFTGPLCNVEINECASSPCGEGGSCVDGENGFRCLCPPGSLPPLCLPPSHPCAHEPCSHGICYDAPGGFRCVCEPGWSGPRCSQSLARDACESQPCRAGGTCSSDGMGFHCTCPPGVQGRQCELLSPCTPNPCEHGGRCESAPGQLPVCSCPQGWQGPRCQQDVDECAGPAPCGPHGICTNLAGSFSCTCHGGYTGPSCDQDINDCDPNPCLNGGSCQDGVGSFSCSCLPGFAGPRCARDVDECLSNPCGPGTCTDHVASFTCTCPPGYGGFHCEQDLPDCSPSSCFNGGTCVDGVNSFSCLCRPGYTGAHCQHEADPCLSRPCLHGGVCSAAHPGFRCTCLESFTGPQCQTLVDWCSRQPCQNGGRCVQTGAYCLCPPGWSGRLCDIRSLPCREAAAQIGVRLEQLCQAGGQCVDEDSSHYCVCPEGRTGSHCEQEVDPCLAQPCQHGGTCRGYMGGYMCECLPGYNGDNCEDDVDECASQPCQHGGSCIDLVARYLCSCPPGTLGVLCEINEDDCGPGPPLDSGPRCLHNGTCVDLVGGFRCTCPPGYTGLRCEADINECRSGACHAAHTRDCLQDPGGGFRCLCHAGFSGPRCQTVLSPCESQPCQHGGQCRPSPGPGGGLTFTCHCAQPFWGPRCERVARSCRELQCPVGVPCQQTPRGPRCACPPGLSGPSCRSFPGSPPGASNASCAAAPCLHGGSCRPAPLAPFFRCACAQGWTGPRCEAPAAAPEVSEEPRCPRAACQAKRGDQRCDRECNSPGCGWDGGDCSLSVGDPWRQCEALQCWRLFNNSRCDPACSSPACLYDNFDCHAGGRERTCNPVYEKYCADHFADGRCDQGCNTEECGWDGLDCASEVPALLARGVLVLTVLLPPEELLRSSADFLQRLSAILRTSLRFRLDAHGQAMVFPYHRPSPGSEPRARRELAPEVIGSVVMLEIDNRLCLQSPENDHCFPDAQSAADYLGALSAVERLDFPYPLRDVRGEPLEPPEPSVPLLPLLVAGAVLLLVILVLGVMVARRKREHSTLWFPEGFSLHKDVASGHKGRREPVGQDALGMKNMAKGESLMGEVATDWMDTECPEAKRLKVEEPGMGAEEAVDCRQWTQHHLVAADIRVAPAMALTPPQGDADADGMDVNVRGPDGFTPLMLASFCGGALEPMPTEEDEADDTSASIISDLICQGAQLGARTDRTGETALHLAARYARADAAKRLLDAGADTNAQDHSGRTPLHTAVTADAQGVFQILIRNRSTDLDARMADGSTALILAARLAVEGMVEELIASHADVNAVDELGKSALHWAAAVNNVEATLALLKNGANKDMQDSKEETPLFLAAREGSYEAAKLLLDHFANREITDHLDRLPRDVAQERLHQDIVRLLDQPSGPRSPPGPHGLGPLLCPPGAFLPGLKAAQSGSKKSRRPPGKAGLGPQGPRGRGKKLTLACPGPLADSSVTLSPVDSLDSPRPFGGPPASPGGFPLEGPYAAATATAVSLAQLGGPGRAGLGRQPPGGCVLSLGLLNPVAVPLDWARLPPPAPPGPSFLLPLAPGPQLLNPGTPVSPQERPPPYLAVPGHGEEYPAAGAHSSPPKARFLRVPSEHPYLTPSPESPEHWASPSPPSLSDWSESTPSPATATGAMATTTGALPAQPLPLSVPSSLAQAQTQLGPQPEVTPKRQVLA
Sequence of Torsin-1A-interacting protein 2 (Homo sapiens) (Q8NFQ8 whole entry, looked up): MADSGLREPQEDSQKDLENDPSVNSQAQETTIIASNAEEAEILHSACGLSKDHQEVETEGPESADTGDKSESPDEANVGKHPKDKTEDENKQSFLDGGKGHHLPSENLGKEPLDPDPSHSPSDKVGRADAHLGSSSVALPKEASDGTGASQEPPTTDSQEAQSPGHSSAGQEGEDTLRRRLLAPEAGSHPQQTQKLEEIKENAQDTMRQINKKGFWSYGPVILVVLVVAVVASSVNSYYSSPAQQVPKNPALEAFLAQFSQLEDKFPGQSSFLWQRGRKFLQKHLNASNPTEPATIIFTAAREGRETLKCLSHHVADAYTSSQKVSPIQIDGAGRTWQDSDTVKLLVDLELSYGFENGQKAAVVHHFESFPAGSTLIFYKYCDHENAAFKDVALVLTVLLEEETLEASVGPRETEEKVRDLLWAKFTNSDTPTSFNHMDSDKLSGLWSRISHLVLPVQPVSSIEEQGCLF

On to `COC(=O)C1(Cc2ccccc2)C=C2C(=C(C(C)C)C(=O)C2C)CN1` (stereo not given), for which the composite z-score is 1.63 in [1]; 1.26 in [2]; 0.0992 in [3]; -0.66 in assay [4]; -0.0793 in assay [5]; 1.25 in assay [6]. Also, the composite z-score is 0.853 in [7]; 1.24 in [9]; 0.773 in assay [10]; -1.15 in assay [11]; 2.41 in assay [15]; 0.469 in assay [17]. Further, the composite z-score was -1.79 in assay [18], -1.05 in [19] and 0.156 in assay [20]. For the same compound, the z-score in assay [8] is 3.19 (inactive); in assay [12], 0.557 (inactive); in [13], -0.315 (inactive); in assay [14] it was 0.471 (inactive); in assay [16], -1.53 (inactive).

`C=CCC(OC(C)=O)[C@@H]1[C@@H](N(Cc2ccc(-c3ccccc3)cc2)C(=O)c2cccc3ccccc23)c2cc(OCCCO)ccc2N1C(=O)Cc1ccc2ccccc2c1` (stereo not given in full): the composite z-score in assay [1] was -0.144; in assay [2], 0.407; in assay [3], -0.0445; in assay [4], 0.237; in assay [5], -0.101; in assay [6], -0.278. Moreover, the composite z-score in [7] is -0.621; in assay [9], -0.0377; in assay [10] it was 0.154; in [11], -0.419; in [15], 0.95; in assay [17], -0.0407. The values for the composite z-score in assay [18], in assay [19] and in assay [20] were 0.514, -0.377 and -0.123, respectively. For the same compound, the z-score is -0.873 (inactive) in [8]; -0.554 (inactive) in [12]; -0.691 (inactive) in assay [13]; -0.311 (inactive) in assay [14]; 0.153 (inactive) in [16].

Take `C#CCNC(=O)[C@H](Cc1ccccc1)NC(=O)[C@@H](N=[N+]=[N-])C(C)C`: the composite z-score in [1] is -0.57; in assay [2], -0.003; in assay [3], -0.0894; in [4], 0.334; in assay [5], 1.04; in assay [6], 0.452. The composite z-score in [7] was 1.08; in assay [9] it was 0.16; in assay [10], -0.409; in assay [11], 0.911; in assay [15] it was 1.57; in assay [17] it was -0.116. Moreover, the composite z-score in [18] is 0.434; in [19], 0.5; in assay [20], -0.071. Besides, the z-score in [8] is 0.171 (inactive); in [12], -0.611 (inactive); in [13], 0.139 (inactive); in assay [14], -0.229 (inactive); in assay [16], 0.35 (inactive).

In the case of `C=CCOC(=O)[C@H]1[C@@H]2C(=O)O[C@@H](c3ccccc3)[C@@H](c3ccccc3)N2[C@@H](c2ccc(OCCOC(=O)[C@H]3C[C@H]4C(=O)N[C@@H](CCCC[N+](C)(C)C)C(=O)N4[C@H]3c3cccc(OCCO)c3)cc2)[C@]12C(=O)Nc1ccc(I)cc12`, the composite z-score in assay [1] is -0.345; in [2], 0.46; in assay [3] it was -0.0937; in [4], 0.723; in assay [5] it was 0.312; in assay [6] it was 0.288. Besides, the composite z-score in [7] was 0.755; in [9] it was -0.278; in assay [10], -0.126; in assay [11], 1.29; in [15] it was 0.7; in assay [17] it was -0.166. In addition, the composite z-score in assay [18] came to 0.673; in [19] it was 0.456; in assay [20], 0.002. Also, the z-score was 0.707 (inactive) in assay [8]; 1.11 (inactive) in assay [12]; 2.23 (inactive) in assay [13]; 4.75 (inactive) in [14]; 0.396 (inactive) in assay [16].

As for `Cc1ccc(S[C@]2(C(=O)NC3CC3)CC(=O)N(Cc3ccccc3Cl)[C@@H]2c2ccc(CO)cc2I)cc1`, the composite z-score in assay [1] is 0.29; in assay [2], 0.132; in [3] it was -0.106; in assay [4] it was 0.171; in assay [5], 0.0538; in assay [6], 1.72. In addition, the composite z-score in assay [7] is 1.24; in assay [9], -0.0129; in assay [10] it was -0.123; in assay [11], 1.54; in assay [15], 3.22; in assay [17] it was 0.0448. In addition, the values for the composite z-score in assay [18], in assay [19] and in assay [20] were 1.34, 0.304 and -0.0238, respectively. In addition, the z-score is -2.19 (inactive) in [8]; -0.362 (inactive) in assay [12]; -1.83 (inactive) in [13]; 0.67 (inactive) in assay [14]; 0.481 (inactive) in assay [16].
